We go through 17 molecules from publication PMC5540273 (PLoS ONE, 2017).

Test systems include CDKL3; CDKL5; CHEK1; CHEK2; CIT; CLK1; CLK2; CLK3; CLK4; CSF1R-autoinhibited.
Common to all, as to conditions: concentration: 1 μM, replicates: in singlicate; n = 1
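Further: KINOMEscan kinase panel screen.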

As to `COc1cc2ncn(-c3cc(OCc4ccc(S(C)(=O)=O)cc4)c(C(N)=O)s3)c2cc1OC` [GW869979], the “%Inh” value with CDKL3 turned out to be 0%; with CDKL5, 15%; in the assay on CHEK1, 18%; with CHEK2, 0%; with CIT it was 29%; with CLK1, 17%. For the same molecule, the “%Inh” value was determined as 1% with CLK2, 0% with CLK3, 0% with CLK4 and 5% in the assay on CSF1R-autoinhibited.

For the molecule `CN1C(=O)C(Nc2cc(Cl)c(O)c(Cl)c2)=C(c2ccc(Cl)cc2)C1=O` [SB-404321], the “%Inh” value in the assay with CDKL3 is recorded as 0%; with CDKL5 it was 0%; in the assay with CHEK1, 0%; in the assay with CHEK2, 0%; in the assay with CIT, 38%; in the assay on CLK1, 22%. The “%Inh” value with CLK2, with CLK3, with CLK4 and in the assay with CSF1R-autoinhibited was 0% each time.

In the case of `Nc1n[nH]c2nnc(-c3ccccc3)c(-c3ccccc3)c12` [GW554060], the “%Inh” value in the assay with CDKL3 is given as 0%; in the assay on CDKL5 it was 0%; in the assay on CHEK1, 24%; in the assay with CHEK2, 0%; with CIT, 26%; in the assay with CLK1 it was 23%. The “%Inh” value in the assay on CLK2 was determined as 65%; in the assay with CLK3, 0%; with CLK4 it was 12%; in the assay on CSF1R-autoinhibited it was 34%.

Regarding `CC(C)(C)c1ccc(C(=O)Nc2cn3cc(-c4ccccc4)ccc3n2)cc1`, the “%Inh” value stood at 0% in the assay on CDKL3; 0% with CDKL5; 4% with CHEK1; 0% with CHEK2; 2% in the assay with CIT; 33% in the assay with CLK1. Moreover, the “%Inh” value in the assay on CLK2 is 7%; with CLK3, 9%; with CLK4, 7%; in the assay with CSF1R-autoinhibited it was 0%.

Turning to `CCC(=O)c1c(-c2ccccc2)c2cc(Cl)ccc2c(=O)n1Cc1cc(S(C)(=O)=O)n(CC(N)=O)n1`, the “%Inh” value with CDKL3 stood at 16%; with CDKL5, 0%; in the assay with CHEK1, 0%; in the assay with CHEK2, 0%; in the assay on CIT, 11%; in the assay on CLK1, 0%. For the same molecule, the “%Inh” value with CLK2 was 7%; in the assay on CLK3 it was 0%; in the assay on CLK4, 63%; in the assay with CSF1R-autoinhibited, 0%.

Turning to `CCn1c(-c2ccoc2)nc2cnccc21` [SB-733887], the “%Inh” value in the assay on CDKL3 came to 0%; with CDKL5 it was 0%; with CHEK1, 17%; with CHEK2, 24%; with CIT, 19%; with CLK1 it was 26%. Also, the “%Inh” value with CLK2 stood at 0%; with CLK3 it was 0%; with CLK4 it was 3%; in the assay with CSF1R-autoinhibited, 15%.

For the molecule `COc1cccc(C2=C(N(C)c3ccccc3)C(=O)NC2=O)c1` [SB-334865], the “%Inh” value in the assay on CDKL3 worked out at 0%; in the assay with CDKL5, 0%; with CHEK1 it was 0%; in the assay with CHEK2, 0%; in the assay with CIT, 6%; with CLK1, 15%. Further, the “%Inh” value with CLK2 is given as 0%; in the assay on CLK3, 0%; in the assay with CLK4, 13%; in the assay with CSF1R-autoinhibited, 0%.

`COc1ccc(Nc2nccc(N3CCC(NS(=O)(=O)c4ccc(NC(C)=O)cc4)C3)n2)cc1` (centres unmarked) [GSK1379729]: the “%Inh” value is 4% with CDKL3; 0% in the assay with CDKL5; 14% in the assay on CHEK1; 0% with CHEK2; 22% in the assay on CIT; 25% with CLK1. In addition, the “%Inh” value stood at 0% in the assay on CLK2, 0% in the assay with CLK3, 27% in the assay with CLK4 and 0% in the assay on CSF1R-autoinhibited.

Turning to `COc1cccc(-n2cnc3c(N)ncnc32)c1` [SKF-97416], the “%Inh” value is 0% in the assay with CDKL3; 14% in the assay on CDKL5; 0% in the assay on CHEK1; 25% in the assay with CHEK2; 8% with CIT; 6% in the assay on CLK1. In addition, the “%Inh” value with CLK2 worked out at 3%; in the assay with CLK3, 0%; with CLK4 it was 0%; in the assay on CSF1R-autoinhibited, 16%.

For the molecule `FC(F)(F)c1ccc(-c2ncn(CCCN3CCOCC3)c2-c2ccncc2)cc1` [SB-217780], the “%Inh” value in the assay with CDKL3 was found to be 0%; with CDKL5 it was 16%; in the assay with CHEK1 it was 0%; in the assay with CHEK2, 33%; with CIT it was 0%; in the assay with CLK1, 12%. The “%Inh” value in the assay on CLK2, in the assay on CLK3, in the assay on CLK4 and in the assay on CSF1R-autoinhibited was 0% each time.

In the case of `Cl.c1ccc(Cn2cnc3cc(Nc4ncnc5ccccc45)ccc32)cc1` [GW272142], the “%Inh” value turned out to be 0% with CDKL3; 0% with CDKL5; 0% in the assay with CHEK1; 0% in the assay with CHEK2; 0% in the assay with CIT; 27% in the assay on CLK1. The “%Inh” value in the assay with CLK2 is recorded as 0%; in the assay on CLK3, 72%; with CLK4, 20%; in the assay with CSF1R-autoinhibited, 0%.

As to `CCC(=O)c1c(-c2ccccc2)c2cc(Cl)ccc2c(=O)n1Cc1cc(S(C)(=O)=O)n(CCC(C)(C)O)n1`, the “%Inh” value was 17% in the assay with CDKL3; 40% in the assay on CDKL5; 13% in the assay with CHEK1; 19% in the assay with CHEK2; 2% with CIT; 0% in the assay on CLK1. For the same molecule, the “%Inh” value in the assay on CLK2 is recorded as 1%; in the assay on CLK3, 9%; in the assay on CLK4, 2%; in the assay on CSF1R-autoinhibited, 6%.

Take `CCn1c(-c2nonc2N)nc2ccccc21` [SB-693162/GW549034]: the “%Inh” value in the assay with CDKL3 is 3%; in the assay with CDKL5 it was 25%; with CHEK1, 0%; in the assay on CHEK2, 0%; in the assay on CIT, 31%; in the assay with CLK1, 0%. The “%Inh” value in the assay on CLK2 is given as 0%; in the assay on CLK3, 0%; with CLK4, 0%; in the assay on CSF1R-autoinhibited it was 8%.

For the molecule `Nc1nc(-c2ccccc2F)c(-c2ccnc3ccccc23)s1` [GW560459], the “%Inh” value with CDKL3 was 0%; with CDKL5 it was 0%; with CHEK1, 0%; with CHEK2, 14%; with CIT, 30%; with CLK1 it was 12%. For the same molecule, the “%Inh” value in the assay on CLK2 is reported as 0%; in the assay with CLK3 it was 8%; with CLK4, 7%; with CSF1R-autoinhibited, 24%.

`O=C(Nc1n[nH]c2cc(-c3ccccc3F)ccc12)C1CC1` [SB-733371]: the “%Inh” value with CDKL3 was 14%; in the assay with CDKL5, 0%; with CHEK1, 0%; with CHEK2, 13%; with CIT it was 7%; in the assay on CLK1 it was 2%. Also, the “%Inh” value in the assay with CLK2 stood at 0%; with CLK3 it was 14%; with CLK4, 0%; in the assay with CSF1R-autoinhibited, 0%.

With `CCS(=O)(=O)c1ccc(OC)c(Nc2ncc(-c3ccc(F)cc3)o2)c1.Cl` [GW591947], the “%Inh” value in the assay with CDKL3 came to 59%; in the assay with CDKL5, 0%; with CHEK1 it was 0%; with CHEK2, 0%; in the assay on CIT, 21%; in the assay on CLK1 it was 25%. The “%Inh” value with CLK2 is on record as 40%; with CLK3, 79%; with CLK4, 23%; with CSF1R-autoinhibited it was 0%.

As to `Cc1ccccc1COc1cc(-n2cnc3cc(Cl)ccc32)sc1C(N)=O` [GW813349], the “%Inh” value is 23% in the assay on CDKL3; 2% in the assay with CDKL5; 0% with CHEK1; 0% with CHEK2; 21% with CIT; 18% in the assay with CLK1. The “%Inh” value is reported as 3% with CLK2, 0% in the assay on CLK3, 6% in the assay with CLK4 and 0% in the assay with CSF1R-autoinhibited.
